From PubChem BioAssay (NCI)
This is part of a sample that, as a whole, favours compounds with a hit. Of some 83,000 tested, about 20% had one in any assay.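 Compound tested at a single concentration for 48 hours in 96-well plates; a percent growth value below 10 was scored as active.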 The source made the active and inactive calls.

system: MDA-MB-468 breast; experiment: NCI-60 one-dose screen, 48 h (100 = growth as untreated, 0 = no growth, -100 = all killed); details: 10 µM unless noted

Row | Structure (SMILES) | growth
1 | CN(C)S(=O)(=O)c1ccc(-c2nc(C(Cl)Cl)nc3cc(-c4ccccc4)nn23)cc1 | 60.7% (inactive)
2 | CC[C@@H](c1ccc(O)c(O)c1)[C@@H](CC)c1ccc(O)c(O)c1 | 53.1% (inactive)
3 | COc1ccc(C(=O)C2C(C#N)C(C#N)C3c4ccccc4C=CN23)cc1 (stereo not given) | 64.8% (inactive)
4 | C=C[C@@H]1C[C@H](O)Cc2cc(F)ccc2N1 | 88.7% (inactive)
5 | CN1C(C(=O)Nc2ccccn2)=C(O)c2sc(Cl)cc2S1(=O)=O | 98.7% (inactive)
6 | N=C(N)c1ccc(-c2ccc(-c3ccccc3)o2)nc1 | 59.9% (inactive)
7 | Clc1nc2ccc(Br)cc2cc1-c1nc2ccccc2[nH]1 | 76.3% (inactive)
8 | NC(=NCCCOc1ccc(Cl)cc1)Nc1ccc(Cl)cc1 | -14.9% (active)
9 | CC(C)(C)c1ccc(S(=O)(=O)Oc2ccc(NC(=O)C3CCCCC3)cc2)cc1 | 28.2% (inactive)
10 | CCn1cc(C(=O)O)c(=O)c2cc(F)c(N3CCNCC3)cc21 | 93.2% (inactive)
11 | Cc1ccc(C(=O)c2ccc(C)cc2)cc1 | 91% (inactive)
12 | Cc1ccc(NC2CC(=O)N(c3c(C)cc(C)cc3C)C2=O)c(C)c1 (stereo not given) | 114% (inactive)
13 | CCN(CC)C(=O)C1CCN(C(=O)c2ccccc2)CC1 | 109% (inactive)
14 | Clc1ccc2c(NCCCCNc3nc(N4CCCCC4)nc4ccccc34)ccnc2c1 | 7.06% (active)
15 | Nc1ncnc2[nH]ncc12 | -20.3% (active)
16 | COc1cc(C2C3=C(COC3=O)N(CCO)c3cc4c(cc32)OCO4)cc(OC)c1O (stereo not given) | -35.5% (active)
17 | S=CN1CCCCC1 | 93% (inactive)
18 | O=C(NNc1ccccc1)OCc1ccccc1 | 108% (inactive)
19 | CCOC(=O)C1=C(C)NC(SCc2nnc(-c3ccc(Cl)cc3)o2)=NC1c1ccc(Cl)cc1 (stereo not given) | 48.9% (inactive)
20 | COc1cc(CO)cc2cc3ccccc3nc12 | 40.8% (inactive)

Row | Structure (SMILES) | growth
21 | CC(=O)Nc1nc2c(s1)CCc1c-2cn(S(=O)(=O)c2ccccc2)c1-c1ccccc1 | 61.6% (inactive)
22 | [N-]=[N+]=NCc1ncc(-c2ccc(C(F)(F)F)cc2)c(NC2CCCCCC2)n1 | 103% [50 µM] (inactive)
23 | COC(=O)C1=C(C(=O)ON)C2C=CC1(C(Cc1ccccc1)Nc1ccccc1)O2 (stereo not given) | -45% (active)
24 | S=c1[nH]ccn1-c1ccccc1Cl | 103% (inactive)
25 | Cc1ccc(-c2cc(C(=O)Nc3ccc(S(=O)(=O)N4CCCCC4)cc3)[nH]n2)c(O)c1 | 38.8% (inactive)
26 | COc1ccc(COC(C)=O)cc1 | 108% (inactive)
27 | CN[C@@H](C)C(=O)N[C@H]1CCS[C@H]2CC(C)(C)[C@@H](C(=O)N[C@H]3c4ccccc4C[C@H]3OCC#CC#CCO[C@@H]3Cc4ccccc4[C@@H]3NC(=O)[C@H]3N4C(=O)[C@@H](NC(=O)[C@H](C)NC)CCS[C@H]4CC3(C)C)N2C1=O | 19.3% (inactive)
28 | NCCn1cc(-c2nc(-c3c[nH]c4ncccc34)cs2)c2cc(Br)ccc21 | 66% (inactive)
29 | COc1ccc(-c2nc3sccn3c2/C=C/C(=O)c2cc(F)cc(F)c2)cc1 | 85.8% (inactive)
30 | Cc1ccc2c(n1)C(=O)C(Cl)=C(Nc1ccc(N3CCN(C)CC3)cc1)C2=O | -84.6% (active)
31 | Clc1cc(Cl)c2nc(-c3ccc(-c4ccc(/C=N/NC5=NCCN5)cc4)s3)cn2c1 | 103% (inactive)
32 | Cc1c2cnccc2c(C)c2c1c1cc(C3OCCCO3)ccc1n2C | -34% (active)
33 | O=C(CSc1nc2ccccc2[nH]1)Nc1cccc(Cl)c1 | 113% (inactive)
34 | CCC(=O)Nc1cc2c(cc1Cl)-c1ccccc1C2 | 97.9% (inactive)
35 | COc1ccc(-c2ccc(-c3ccc(C(=N)N)cc3)s2)cc1Cl | -65% (active)
36 | COc1ccccc1/C=C/C(=O)c1nnn(-c2ccc(F)cc2)c1C | 38.2% (inactive)
37 | CN1CCN(C2=C(Cl)C(=O)c3ccccc3C2=O)CC1 | 57% (inactive)
38 | CCOC(=O)N/N=C\C(C)=N\NC(=O)OCC | 114% (inactive)
39 | Cc1cc(N(CCCNc2ccnc3cc(Cl)ccc23)Cc2ccccn2)nc(N2CCCC2)n1 | 88.3% (inactive)
40 | O=C(C(=O)c1cc(Br)ccc1O)c1cc(Br)ccc1O | 29.5% (inactive)
